Records with an inconclusive call do not appear. Where a call stands in place of a potency, no number is given. The source made the active and inactive calls. Calls follow the shape of the dose curve; as a rule, active = well fitted cell-killing curve with a large enough effect in the repeat runs; inconclusive = weak or mixed curves, or effect the other way; inactive = no such curve, though single readings can be large or run the other way.

The nature of the experiment: qHTS assay to identify small molecule agonists of the estrogen receptor alpha (ER-alpha) signaling pathway in the presence of an antagonist - cell viability counter screen (AID 1259386).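 Also: cells exposed to compounds for 22 h at 37 °C before the viability read; nearly all actives have a fitted effect of over 30% in size.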 The note with it: VM7Luc4E2 viability, CellTiter-Fluor fluorescence, 22 h; series mostly up to 92.4 µM. An excerpt:
National Center for Advancing Translational Sciences [NCATS]
NIH Chemical Genomics Center [NCGC]
U.S. Environmental Protection Agency [EPA]
National Institutes of Environmental Health Sciences [NIEHS]
National Toxicology Program [NTP]
U.S. Food and Drug Administration [FDA]
Estrogen receptor (ER), a member of nuclear hormone receptor plays an important role in development, metabolic homeostasis and reproduction. Two subtypes of ER, ER-alpha and ER-beta, have similar expression patterns with some uniqueness in both types. Endocrine disrupting chemicals (EDCs) and their interactions with steroid hormone receptors like ER causes disruption of normal endocrine function. Therefore, it is important to understand the effect of environmental chemicals in ER signaling pathway. For identifying ER agonists, VM7Luc4E2 cell line has been used in the current assay.
VM7Luc4E2 cell line (provided by Denison MS, University of California) endogenously expresses full-length ER-alpha and is stably transfected with a plasmid containing four estrogen responsive elements (ERE) upstream of a luciferase reporter gene. This current screening for measuring luciferase reporter gene activity using VM7Luc4E2 cells against Tox21 10K library collection is a confirmation study on agonist mode screening in presence of ER-antagonist (ICI-182,780) at 10.0nM final concentration. The cytotoxicity of the compounds was tested in parallel by measuring the cell viability using CellTiter-Fluor assay system (Promega, Madison, WI) in the same wells.
Tox21 Assay Protocol Summary:
VM7Luc4E2 cells were cultured in phenol red free assay medium containing 10% charcoal stripped FBS for 5 days prior to the assay. The cells were dispensed at 4,000 cells in 4uL of assay medium per well into white wall/solid-bottom 1536-well plates (Corning Life Sciences, Corning, NY) using a Multidrop Combi (Thermo Fisher Scientific Inc., Waltham, MA) dispenser. After the assay plates were incubated at 37C and 5% CO2 for 24hr, 1uL of 10.0nM (final concentration) ICI-182,780 or assay buffer was added using two separate tips of Flying Reagent Dispenser (FRD, Aurora Discovery, San Diego, CA). Then 23nL of compounds dissolved in DMSO at 15 concentrations and positive controls or DMSO only was transferred to the assay plates by a Pintool station (Wako, San Diego, CA). The assay plates were incubated at 37C and 5% CO2 for 22hr. After 21hr incubation at 37C, 1uL/well CellTiter-Fluor reagent (Promega Corporation, Madison, WI) was added to each well using FRD and after 1hr incubation at 37C and 5% CO2, the fluorescence signal was measured on ViewLux plate reader (PerkinElmer, Shelton, CT).
In the case of `CC(=O)OC(C)c1ccccc1` (stereo not given), the Potency result was “inactive”.

As to `CC(=O)/C=C/c1ccco1`, the Potency result is “inactive”. To `CCC(O)C(C)(C)C` (stereo not given) belongs “inactive”; to `CN(C1CCCCC1)S(=O)(=O)c1ccccc1N`, “inactive”; to `COCCOCCOCCOC`, “inactive”. In the case of `CC1CCC(C(C)(C)S)C(=O)C1` (stereo not given) it was “inactive”; in that of `CCC1COC(=O)O1` (stereo not given), “inactive”. To `CCCC(C)CC` (stereo not given) belongs “inactive”; to `C=CCOCC(CO)(COCC=C)COCC=C`, “inactive”. For the compound `O=C(O)/C=C/c1ccccc1`, the Potency result was “inactive”. Turning to `C=CCOc1c(Br)cc(C(C)(C)c2cc(Br)c(OCC=C)c(Br)c2)cc1Br`, the Potency entry was “inactive”. Turning to `CC(=O)N1CCN(c2ccc(O)cc2)CC1`, the Potency entry is “inactive”. In the case of `C[N+](C)(C)CC(O)CCl` (stereo not given) it was “inactive”; in that of `CCC1Nc2cc(Cl)c(S(N)(=O)=O)cc2S(=O)(=O)N1` (stereo not given), “inactive”.

As to `O=c1cc(O)c(Cl)c[nH]1`, the Potency result is “inactive”.

Regarding `Cc1ccc(S(=O)(=O)NC(=O)NC2CCCCCCC2)cc1`, the Potency result was “inactive”. Take `CC(=O)Nc1ccc(C)cc1`: the Potency result was “inactive”.

Regarding `CCS(=O)(=O)CCn1c([N+](=O)[O-])cnc1C`, the Potency result is “inactive”. In the case of `N#CCCOCCOCCC#N` it was “inactive”.

In the case of `CC(=O)OCCCc1ccccc1`, the Potency result was “inactive”.

With `CCOC(=O)CC(CC(=O)OCC)(OC(C)=O)C(=O)OCC`, the Potency entry was “inactive”. Take `Cc1c(C(C)C)c(=O)n(-c2ccccc2)n1C`: the Potency entry is “inactive”. In the case of `CCOC(=O)CC#N` it was “inactive”; in that of `C=C[C@@H](C)CCC=C(C)C`, “inactive”; in that of `CCCCCN(CCCOC)C(=O)C(CCC(=O)O)NC(=O)c1ccc(Cl)c(Cl)c1` (stereo not given), “inactive”. On to `CCCCCC(=O)OCC`, for which the Potency entry was “inactive”.

`NS(=O)(=O)c1ccc(Cl)c(S(N)(=O)=O)c1`: the Potency result was “inactive”.

Consider `O=S(=O)(O)c1cc(O)ccc1O`, for which the Potency entry is “inactive”.

As for `CC(C)=CC(C)(C)C`, the Potency entry is “inactive”.

Consider `Cc1cc(C)cc([N+](=O)[O-])c1`, for which the Potency entry is “inactive”. For `CC1(N)CCC(C(C)(C)N)CC1` (stereo not given), the Potency result was “inactive”.

For the compound `CNC(=O)C(c1ccccc1)c1ccccc1`, the Potency result was “inactive”. In the case of `CC(=O)OC[C@H]1O[C@@H](OC(C)=O)[C@H](OC(C)=O)[C@@H]1OC(C)=O` it was “inactive”; in that of `CCCCCCCCCCC`, “inactive”; in that of `O=c1[nH]c(=O)c2ccccc2o1`, “inactive”.

Take `CCC(=O)OCCC(C)CCC=C(C)C` (stereo not given): the Potency entry is “inactive”. In the case of `CCCCCCCC[Si](OCC)(OCC)OCC` it was “inactive”; in that of `CC(=O)N(CC(O)CO)c1c(I)c(C(=O)NCC(O)CO)c(I)c(C(=O)NCC(O)CO)c1I` (stereo not given), “inactive”; in that of `CCN(CCC#N)c1ccccc1`, “inactive”. To `CCCCCCCCCCCCOC(C)=O` belongs “inactive”.
